# IL1B secr inh: inhibitors of inflammasome signaling (IL-1 beta secretion); AID 743279; THP-1 LPS/ATP IL-1B secretion, AlphaLISA, 16 h; hits give low values; 360,000 tested, 4.7% active; activity change, % at 57.5 µM; in the data active = activity change below about -50%; inconclusive = mostly about -30% to -49%
#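 THP-1 cells pretreated 1 hr with compounds (up to 57.5 uM final), then stimulated with LPS (250 ng/mL final) plus ATP (1.25 mM final); secreted IL-1B measured by AlphaLISA after 16 hr, decreased signal indicating inhibition.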
# CtBP-E1A inh: blocks the CtBP interaction with E1A; AlphaScreen GST-E1A/His-CtBP binding, 1536-well; hits give low values; activity change, % (concentration not given with the values); 340,000 tested, 0.49% active; in the data active = activity change below about -65%; inconclusive = mostly about -30% to -63%
#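 AlphaScreen with 125 nM GST-E1A and 125 nM His-CtBP (5X stocks) in Tris pH 8.0, 300 mM NaCl, BSA, Tween 20, TCEP. Compounds preincubated 2 h at 37 deg C, then glutathione donor/nickel acceptor beads added for 1 h at 37 deg C in dark.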
# DT40 TDP1 no CPT: qHTS for Inhibitors of human tyrosyl-DNA phosphodiesterase 1 (TDP1): qHTS in cells in absence of CPT | DT40 Tdp1-/- hTDP1 cells, no CPT, ATP luminescence, 48 h | Potency, µM (titrated, usually from 46.2 µM), usual class: inhibitors | 420,000 tested, 15% active | AID 686978, 2013; note: nearly all actives have a fitted effect of over 55% in size
#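 Growth of hTDP1-complemented DT40 Tdp1-knockout cells is measured by ATP luminescence after at least 48 hr compound exposure at 37 °C, with DMSO substituting for the 20 nM CPT used in the parallel screen.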
# TDP1 cell CPT: growth inhibition of DT40 Tdp1-/-;hTDP1 cells with camptothecin (screen for TDP1 inhibitors); chicken DT40 Tdp1-/-;hTDP1 cells + 20 nM CPT, ATP luminescence, 48 h; Potency, µM (highest dose often 46.2 µM), most hits filed as inhibitors; 420,000 tested, 12% active; AID 686979; note: nearly all actives have a fitted effect of over 55% in size
#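 Chicken DT40 Tdp1-/- cells complemented with human TDP1, 400 cells/well, exposed to compounds plus 20 nM camptothecin for at least 48 h at 37 C; viability read as ATP content by CellTiter-Glo luminescence.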
# TDP1 inh: TDP1 (human) enzyme inhibition. recombinant TDP1, AlphaScreen DNA substrate cleavage. 350,000 tested, 0.28% active. AID 485290. Q9NUW8. Potency, µM (highest dose often 130 µM), most hits filed as inhibitors; note: nearly all actives have a fitted effect of over 40% in size
# Target sequence (Q9NUW8 whole entry, looked up): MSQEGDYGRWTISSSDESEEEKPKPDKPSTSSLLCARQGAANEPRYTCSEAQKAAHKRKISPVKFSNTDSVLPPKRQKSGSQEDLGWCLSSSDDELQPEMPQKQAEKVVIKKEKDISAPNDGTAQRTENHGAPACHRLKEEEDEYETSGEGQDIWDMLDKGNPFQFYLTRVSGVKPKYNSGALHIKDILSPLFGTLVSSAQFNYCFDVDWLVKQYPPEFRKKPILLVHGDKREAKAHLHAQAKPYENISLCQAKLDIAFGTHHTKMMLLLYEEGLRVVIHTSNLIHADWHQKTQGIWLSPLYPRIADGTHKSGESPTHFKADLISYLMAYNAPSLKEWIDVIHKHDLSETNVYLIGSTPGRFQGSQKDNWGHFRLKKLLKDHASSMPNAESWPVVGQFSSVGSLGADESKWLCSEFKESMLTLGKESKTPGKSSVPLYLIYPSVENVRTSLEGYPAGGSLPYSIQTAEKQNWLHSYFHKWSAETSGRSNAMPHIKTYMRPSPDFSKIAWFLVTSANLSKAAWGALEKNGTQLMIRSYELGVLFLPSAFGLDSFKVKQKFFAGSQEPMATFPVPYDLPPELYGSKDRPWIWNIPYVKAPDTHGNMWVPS
#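 Tdp1 1 nM final; 15 min RT w/ cpd; substrate 15 nM, 5 min; beads 10 ug/ml, 10 min; AlphaScreen read. Neg ctrl: no enzyme.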
# Six1-Eya2 inh: inhibitors of human Six1/Eya2 interaction; Q15475+O00167; AlphaScreen GST-Six1/His-Eya2 binding, biochemical; hits give low values; activity change, % (no concentration beside the values); 360,000 tested, 0.56% active; AID 651725; in the data active = activity change below about -65%; inconclusive = mostly about -30% to -63%
#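 AlphaScreen with GST-Six1 and His-Eya2 (5X mix: 250 nM and 500 nM), glutathione donor and nickel acceptor beads; buffer 50 mM Tris pH 8.0, 300 mM NaCl, 1 mM TCEP; 1 h at 37 C in the dark.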
# Hits are given with their value; - = inactive; ? = inconclusive; . = not tested or not shown; [ ] = dose if it differs, or a comment. Only some compounds are listed: those with a hit (about 18% of all), similar ones and a draw of the others. Unless noted, calls come from the whole dose curve; as a rule, active = well fitted curve in the direction sought with a large enough effect; inconclusive = small, poorly fitted or top-dose-only effect, or another doubt; inactive = no such curve, though single readings can be large; an effect the other way counts as inactive or inconclusive.
SMILES,IL1B secr inh,CtBP-E1A inh,DT40 TDP1 no CPT,TDP1 cell CPT,TDP1 inh,Six1-Eya2 inh
Cc1ccc2nc(SCC(=O)N3CCC4(CC3)CC4C(=O)Nc3ccc(F)c(F)c3)[nH]c2c1 (stereo not given),.,.,23µM,?,.,.
CCN(CC)S(=O)(=O)c1ccc(NC(=O)CSc2nc3nc(C)cc(C)c3c(=O)[nH]2)cc1,-,-,?,?,.,-
Cn1nc(C(C)(C)C)cc1NC(=O)C1(C)CCN1C(=O)Cc1ccc(-c2ccccc2)cc1 (stereo not given),-,-,18µM,15µM,.,-
COC(=O)C1=C(Cn2cnc3ccccc32)NC(=O)NC1c1cc(C)ccc1C (stereo not given),-,-,?,?,-,-
Cc1cc(C)c(NC(=O)c2cc(S(=O)(=O)N3CCOCC3)ccc2F)c(C)c1,-,-,-,?,-,-
Cc1ccc(N(C(=O)C(F)(F)F)C(C(=O)NC2CCCCC2)c2cccs2)cc1 (stereo not given),-,-,?,?,-,-
Cc1cccc(-c2cc(C(=O)Nc3ccc4c(c3)OCCO4)c3ccccc3n2)c1,-,-,13µM,29µM,-,-
COCCNC(=O)CCc1c(C)nc2c(c(C)nn2-c2ccc(C)c(C)c2)c1C,-,.,16.4µM,?,.,-
CCN(CC)CCCNc1ncnc2c1cnn2-c1ccc(C)c(C)c1,.,.,16µM,?,-,.
CCN1CCN(S(=O)(=O)c2ccc(Cl)c(C(=O)N(C)Cc3cccc(Cl)c3Cl)c2)CC1,-69,-,21µM,16µM,-,-
COc1cccc(NC(=O)C2CCN(c3nnc(-n4c(C)ccc4C)s3)CC2)c1,.,.,?,?,-,.
COc1ccc(-c2cc(C(F)(F)F)nc(NCc3ccccc3)n2)cc1,.,.,?,26µM,-,.
COc1ccccc1CC(=O)Nc1cc2oc3ccccc3c2cc1OC,-,-,16µM,26µM,-,-
CN(C)c1ccc(/C=C/c2ccnc3ccccc23)cc1Br,.,.,7.08µM,8.91µM,.,.
COc1ccc(CCN(C(=O)C(F)(F)F)C(C(=O)NC2CCCCC2)c2cccs2)cc1 (stereo not given),-,.,4.6µM,7.3µM,-,-
CCN(CC)C(=O)CN1C(=O)c2cccc3cccc(c23)C1=O,-,-,-,-,-,-
O=C(NC1CCCCC1)c1ccccc1NC(=O)C1CC(=O)N(c2ccc(Cl)cc2)C1 (stereo not given),-,-,-,?,-,-
CCCCN(C)CCCNC(=O)CCn1nc(-c2ccccc2)ccc1=O,-,-,-,-,-,-
Cc1nn(-c2ccccc2)c(C)c1/C=N/NC(=O)c1cc(-c2ccc(Cl)s2)[nH]n1,-,-,4.11µM,4.61µM,-,-
CC(=O)Nc1ccc(N/C=C/C(=O)c2ccc(Br)cc2)cc1,-,-,-,-,.,-
COc1ccc(C2CC(=O)c3cc(-c4nc(-c5ccc(Cl)cc5)c(C)s4)c(=O)[nH]c3C2)cc1 (stereo not given),.,.,1.84µM,?,-,.
COc1ccc(C(=O)Nc2ccc(N3CCOCC3)cc2)cc1S(=O)(=O)N1CCCC1,-,-,-,-,-,-
CCc1ccc(-c2nc(CSCC(=O)N3CCN(c4ccccn4)CC3)c(C)o2)cc1,?,-,18.4µM,23.1µM,-,-
COc1ccc(CN(CCCN)c2ccc(Br)cn2)cc1,.,.,11.2µM,?,.,.
CCn1cc2nc(SCC(=O)Nc3ccc(C)cc3C)n(Cc3ccc(C)cc3)c(=O)c2n1,.,.,5.2µM,3.7µM,-,.
SMILES,IL1B secr inh,CtBP-E1A inh,DT40 TDP1 no CPT,TDP1 cell CPT,TDP1 inh,Six1-Eya2 inh
CC(C)OCCCNC(=O)CCCn1c(=O)[nH]c2ccsc2c1=O,.,.,-,-,-,.
CCCCOc1cccc(OCCCC)c1C(=O)Nc1cc(C)on1,-,-,?,?,-,-
CSc1ccc(CCNC(=O)c2ccc(-c3nc(COc4ccccc4)c(C)o3)cc2)cc1,.,.,-,-,-,.
CCn1c(O)c(/C=C2\C=NN=C2c2ccccc2)sc1=S,?,-,?,-,.,-
COc1cc(-c2cnc3c(NC(C)=O)cc(-c4ccc(N5CCN(C)CC5)cc4)cn23)cc(OC)c1OC,-87,-,4.6µM,4.6µM,.,?
CCC(=O)N1Cc2cc(C(=O)Nc3nccs3)nc(-c3cccc(-c4ccccc4OC)c3)c2[C@H]1CCO,?,?,16.4µM,?,.,?
O=C(CSc1nc2c(cnn2-c2ccccc2)c(=O)[nH]1)c1ccc(Cl)cc1,-,-,-,-,-,-
Cc1ccc(N(C)C(=O)c2cnc(N3CCOCC3)c3ccccc23)cc1C,.,.,?,23.1µM,-,.
O=C(c1ccc(COc2ccc(Br)cc2)o1)N1N=C(C(F)F)CC1(O)C(F)F (stereo not given),?,-,?,?,-,-
Cc1ccccc1N(C(=O)Cn1nnc(-c2cccs2)n1)C(C(=O)NCCC(C)C)c1ccco1 (stereo not given),-51,-,?,?,-,-
CCn1c(SCC(=O)c2ccc(NC(C)=O)c(OC)c2)nnc1-c1ccc(NS(C)(=O)=O)cc1,-,-,-,-,-,-
CCN(CC)c1ccc(NC(=O)c2ccco2)c(C)c1,-,-,?,?,-,-
CCCCCCC1CCC(C(=O)NC(C(=O)O)C(C)C)CC1 (stereo not given),.,.,-,-,-,.
NC(Cc1ccc(F)cc1)c1csc(Nc2cc(Oc3ccccc3)ncn2)n1 (stereo not given),-75,-,?,?,.,-
COc1ccc(-n2ccnc(NCc3ccc(Cl)cc3)c2=O)cc1,.,.,15µM,?,-,.
COc1ccc(C(=O)Oc2ccc(C3NC(=O)c4c(sc5c4CCN(C)C5)N3)cc2OC)cc1 (stereo not given),.,.,16µM,?,-,.
CCC1(C)Cc2ccccc2-c2nc(NCCCO)n(C)c(=O)c21 (stereo not given),-,-,?,?,-,-
Cc1ccc2c(CN3CCN(C(=O)c4ccc(Br)cc4)CC3)cc(=O)oc2c1,.,.,?,21µM,-,.
CCOc1cc(NC(=O)C2CCCCC2)c(OCC)cc1NC(=O)c1ccco1,-,-,?,7.3µM,-,-
CCC1CCCCN1CCCNC(=O)c1ccc2c(c1)sc1nc(-c3ccc(F)cc3)cn12 (stereo not given),.,.,2.6µM,4.1µM,-,.
CC/C=C/C(=O)N1CC2(CC(c3cccc(NC(=O)CC(c4ccccc4)c4ccccc4)c3)=NO2)C[C@@H]1C(N)=O (stereo not given in full),?,-,16.4µM,-,-,-
CCN(CC)CCNC(=O)CCc1c(C)nc2c(c(C)nn2-c2ccc(C)cc2)c1C,-,-,13µM,20.6µM,.,-
O=C(c1cc2ccccc2oc1=O)N1CCN(c2ccc(Cl)cc2)CC1,.,.,21µM,?,-,.
